Where “and” joins values, the source holds several entries; their conditions need not be identical. Equal entries are not always repeated. Inconclusive results are not listed. Entries that show only a call come without a potency. A structure can be active in one record and inactive in another. Calls of active or inactive are those of the source. Unless noted, calls follow the shape of the dose curve; as a rule, active = well fitted curve in the direction sought with a large enough effect in the repeat runs; inconclusive = weak or mixed curves; inactive = no such curve, though single readings can be large; an effect the other way counts as inactive or inconclusive.
Experiments:
[1] = qHTS assay to identify small molecule agonists of the RXR signaling pathway - cell viability counter screen (AID 1159529); also: nearly all actives have a fitted effect of over 50% in size; also: potency is read from the fitted curve at half-maximal effect
Procedure, shortened: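 RXR-alpha-UAS-bla HEK 293T cells in medium with 2% charcoal-stripped FBS were pre-incubated 5 hr, then compound-treated 16 hr at 37 C. Viability was read by CellTiter-Glo luminescence in the same wells as the beta-lactamase assay, with tetraoctyl ammonium bromide as positive control.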

[2] = qHTS assay to identify small molecule antagonists of the retinoid acid receptor (RAR) signaling pathway - cell viability counter screen (AID 1159551); also: nearly all actives have a fitted effect of over 35% in size
Procedure, shortened: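 C3RL4 RARE-luciferase cells, 1,000/well, incubated overnight, then dosed with compound plus 1 uM retinol (final). After 6 hr at 37 C, viability read by CellTiter-Glo ATP luminescence following 30 min at room temperature.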

[3] = qHTS assay to identify small molecule antagonists of the retinoic acid receptor (RAR) signaling pathway (AID 1159552; also: nearly all actives have a fitted effect of over 50% in size; also: potency is read from the fitted curve at half-maximal effect)
Procedure, shortened: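 Retinol signaling pathway inhibitors screened in C3RL4 RARE-luciferase reporter cells seeded overnight at 37 C, then compounds added with 1 uM (final) retinol as pathway substrate. After 6 hr at 37 C, luciferase luminescence read after 30 min at room temperature.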

[4] = qHTS assay to identify small molecule agonists of the retinoic acid receptor (RAR) signaling pathway (AID 1159553)
Procedure, shortened: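 C3RL4 RARE-luciferase cells were seeded at 1,000/well and grown overnight at 37 C, then exposed to compounds for 6 hr at 37 C, 5% CO2. Luciferase reagent was added and luminescence was read after 30 min at room temperature.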

[5] = qHTS assay to identify small molecule antagonists of the estrogen related receptor (ERR) signaling pathway from Tox21 library - cell viability counter screen (AID 1224834); also: nearly all actives have a fitted effect of over 30% in size; also: potency is read from the fitted curve at half-maximal effect
Procedure, shortened: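 ERR reporter cells, 2,000 per well, rested 6 h, then exposed to compound in DMSO for 17.5 hours at 37 C. Viability read as fluorescence after 30 min with CellTiter-Fluor.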

[6] = target: Luciferin 4-monooxygenase (Photinus pyralis) (UniProt P08659); assay: qHTS assay to identify small molecule inhibitors of firefly luciferase (AID 1224835); also: nearly all actives have a fitted effect of over 25% in size; also: potency is read from the fitted curve at half-maximal effect
Sequence of Luciferin 4-monooxygenase (Photinus pyralis) (P08659 whole entry, looked up): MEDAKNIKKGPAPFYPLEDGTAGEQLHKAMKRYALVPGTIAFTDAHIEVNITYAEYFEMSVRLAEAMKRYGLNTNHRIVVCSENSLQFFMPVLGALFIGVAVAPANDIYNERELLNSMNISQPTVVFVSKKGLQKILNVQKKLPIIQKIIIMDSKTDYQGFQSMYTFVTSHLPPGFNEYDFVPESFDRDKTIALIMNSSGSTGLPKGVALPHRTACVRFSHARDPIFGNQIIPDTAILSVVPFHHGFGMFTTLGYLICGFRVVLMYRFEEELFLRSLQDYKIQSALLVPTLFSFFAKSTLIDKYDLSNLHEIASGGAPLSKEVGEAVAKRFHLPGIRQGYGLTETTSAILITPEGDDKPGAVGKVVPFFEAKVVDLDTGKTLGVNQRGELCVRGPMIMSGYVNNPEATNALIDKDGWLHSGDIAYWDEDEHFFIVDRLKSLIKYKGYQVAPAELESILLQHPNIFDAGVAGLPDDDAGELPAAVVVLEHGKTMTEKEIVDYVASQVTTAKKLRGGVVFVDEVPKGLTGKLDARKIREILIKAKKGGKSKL
Procedure, shortened: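 Quantitative HTS format; KM concentrations of both substrates. Purified P. pyralis FLuc activity quantified from luminescence images.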

[7] = qHTS assay to identify small molecule agonists of the constitutive androstane receptor (CAR) signaling pathway - cell viability counter screen (AID 1224836); also: series mostly up to about 92 µM; nearly all actives have a fitted effect of over 45% in size
Procedure, shortened: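 HepG2 cells stably carrying hCAR and a CYP2B6-2.2kb reporter; 15-concentration compounds plus PK11195 (final 0.75 uM), 23 hr at 37 C/5% CO2. Viability read by CellTiter-Fluor fluorescence.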

[8] = qHTS assay to identify small molecule antagonists of the constitutive androstane receptor (CAR) signaling pathway - cell viability counter screen (AID 1224837); also: series mostly up to about 92 µM; nearly all actives have a fitted effect of over 45% in size
Procedure, shortened: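 HepG2 cells stably carrying hCAR and CYP2B6-2.2kb reporter, stimulated with 50 nM CITCO and compounds at 15 concentrations for 23 h at 37 C. Viability measured by CellTiter-Fluor fluorescence.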

[9] = qHTS assay to identify small molecule antagonists of the estrogen related receptor signaling pathway with the pleiotropic PPARgamma coactivator (PGC) from Tox21 10K library - cell viability counter screen (AID 1224840; active = well fitted cell-killing curve with a large enough effect in the repeat runs, not every such curve was filed as active; also: nearly all actives have a fitted effect of over 40% in size)
Procedure, shortened: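 PGC/ERR cells (2,000/well) plated 6 h, then compound-treated for 17.5 h at 37 C. Viability measured by CellTiter-Fluor fluorescence after 30 min at 37 C, multiplexed with the pathway assay.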

[10] = qHTS assay to identify small molecule antagonists of the estrogen related receptor signaling pathway with the pleiotropic PPARgamma coactivator (PGC) from Tox21 10K library (AID 1224841; call rule not given here; also: actives are mostly falling curves and most rising ones were filed inactive; nearly all actives have a fitted effect of over 50% in size; also: potency is read from the fitted curve at half-maximal effect)
Procedure, shortened: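 PGC/ERR cell line, 2,000 cells/well, pre-incubated 6 hours at 37 C, then exposed to compounds for 18 hours at 37 C; luciferase read with One-Glo luminescence after 30 min at room temperature.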

[11] = qHTS assay to identify small molecule agonists of the estrogen related receptor signaling pathway with the pleiotropic PPARgamma coactivator (PGC) from Tox21 10K library (AID 1224842); also: nearly all actives have a fitted effect of over 15% in size
Procedure, shortened: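 PGC/ERR reporter cells (NTP line) were seeded 2,000 per well, rested 6 h at 37 C/5% CO2, then pin-dosed with compounds in DMSO for 18 h at 37 C; luciferase read by One-Glo luminescence after 30 min at room temperature.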

[12] = target: Thyrotropin receptor (Homo sapiens) (UniProt P16473); assay: qHTS assay to identify small molecule agonists of the thyroid stimulating hormone receptor (TSHR) signaling pathway (AID 1224843; calls by dose curve; also: nearly all actives have a fitted effect of over 45% in size)
Sequence of Thyrotropin receptor (Homo sapiens) (P16473 whole entry, looked up): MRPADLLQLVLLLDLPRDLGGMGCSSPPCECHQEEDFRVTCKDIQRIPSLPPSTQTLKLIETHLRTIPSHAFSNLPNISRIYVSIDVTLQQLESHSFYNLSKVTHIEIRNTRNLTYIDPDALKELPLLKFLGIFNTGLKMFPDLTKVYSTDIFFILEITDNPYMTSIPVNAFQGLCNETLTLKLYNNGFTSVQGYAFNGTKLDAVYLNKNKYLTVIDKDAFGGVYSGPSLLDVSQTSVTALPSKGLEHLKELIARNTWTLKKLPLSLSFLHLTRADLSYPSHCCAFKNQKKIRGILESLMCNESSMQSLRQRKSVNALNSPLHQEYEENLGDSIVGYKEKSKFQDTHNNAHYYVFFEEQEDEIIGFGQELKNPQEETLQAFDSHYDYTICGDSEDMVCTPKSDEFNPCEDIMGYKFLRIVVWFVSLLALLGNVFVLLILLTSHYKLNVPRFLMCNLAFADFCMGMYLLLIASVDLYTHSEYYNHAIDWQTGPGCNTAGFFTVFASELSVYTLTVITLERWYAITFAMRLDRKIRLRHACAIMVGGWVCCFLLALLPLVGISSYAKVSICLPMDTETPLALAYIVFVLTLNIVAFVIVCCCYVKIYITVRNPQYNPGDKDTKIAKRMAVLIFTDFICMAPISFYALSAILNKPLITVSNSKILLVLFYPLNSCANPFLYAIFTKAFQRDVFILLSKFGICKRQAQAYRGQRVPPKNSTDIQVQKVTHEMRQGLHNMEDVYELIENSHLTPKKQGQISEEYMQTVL
Procedure, shortened: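 TSHR-expressing HEK293 cells (800 per well) were exposed to compounds for 30 min at room temperature. cAMP was then detected by HTRF competition with cAMP-d2 and anti-cAMP cryptate, read after 1 h at room temperature. Fifteen concentrations, triplicate.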

[13] = target: Nuclear receptor subfamily 1 group I member 3 (Homo sapiens) (UniProt Q14994); assay: qHTS assay to identify small molecule antagonists of the constitutive androstane receptor (CAR) signaling pathway (AID 1224838); also: nearly all actives have a fitted effect of over 40% in size
Sequence of Nuclear receptor subfamily 1 group I member 3 (Homo sapiens) (Q14994 whole entry, looked up): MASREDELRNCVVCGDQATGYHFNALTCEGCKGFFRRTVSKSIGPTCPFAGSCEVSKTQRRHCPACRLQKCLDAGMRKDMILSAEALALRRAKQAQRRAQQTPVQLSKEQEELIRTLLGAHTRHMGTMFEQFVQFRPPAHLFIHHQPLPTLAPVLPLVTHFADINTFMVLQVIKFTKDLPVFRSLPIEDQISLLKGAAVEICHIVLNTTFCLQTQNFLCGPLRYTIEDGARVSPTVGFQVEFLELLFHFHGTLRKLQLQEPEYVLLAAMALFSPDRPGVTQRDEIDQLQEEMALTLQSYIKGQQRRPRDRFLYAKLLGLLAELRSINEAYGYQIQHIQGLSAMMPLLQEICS
Procedure, shortened: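 HepG2 cells stably carrying hCAR and a CYP2B6-2.2kb luciferase reporter, seeded 4 hrs before compound (15 concentrations). Stimulated with 50 nM CITCO for 24 hr at 37 C. ONE-Glo luminescence read after 30 min at room temperature.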

[14] = target: Nuclear receptor subfamily 1 group I member 3 (Homo sapiens) (UniProt Q14994); assay: qHTS assay to identify small molecule agonists of the constitutive androstane receptor (CAR) signaling pathway (AID 1224839); also: series mostly up to about 92 µM; nearly all actives have a fitted effect of over 15% in size
Procedure, shortened: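 HepG2 cells stably co-transfected with hCAR and a CYP2B6-2.2kb luciferase reporter; compounds at 15 concentrations with 0.75 uM PK11195 present. After 24 hr at 37 C, luciferase read by ONE-Glo luminescence.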

[15] = qHTS assay to identify small molecule antagonists of the estrogen related receptor (ERR) signaling pathway - cell viability counter screen (AID 1224818); also: series mostly up to about 46 µM
Procedure, shortened: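 ERR cells, 2,000 per well, compound added after 6 h and incubated 17.5 h at 37 C. Viability read by CellTiter-Fluor fluorescence after a further 30 min at 37 C.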

[16] = qHTS assay to identify small molecule antagonists of the estrogen related receptor (ERR) signaling pathway (AID 1224819;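 also: luminescence from an ERR-driven luciferase reporter measured with One-Glo reagent; series mostly up to about 46 µM; nearly all actives have a fitted effect of over 50% in size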)
Procedure, shortened: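 ERR reporter cell line (NTP) plated at 2,000 cells/well, settled 6 h at 37C/5% CO2, then exposed to LOPAC compounds for 18 h at 37C. One-Glo luciferase luminescence read after 30 min at room temperature.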

[17] = qHTS assay to identify small molecule agonists of the estrogen related receptor (ERR) signaling pathway (AID 1224820)
Procedure, shortened: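 ERR reporter cells (NTP line) plated 2,000/well, incubated 6 h at 37 C/5% CO2, then pinned with compounds in DMSO and held 18 h at 37 C. One-Glo added; luminescence read after 30 min at room temperature.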

[18] = system: estrogen-related receptor alpha (ERRalpha) with PGC-1alpha coactivator, human; assay: qHTS assay to identify small molecule antagonists of the estrogen related receptor signaling pathway with the pleiotropic PPARgamma coactivator (PGC) (AID 1224821; calls by dose curve)
Procedure, shortened: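 Cells engineered for PGC/ERR signalling (line from NTP) were plated 6 h at 37 C/5% CO2, then exposed to DMSO-dissolved compound for 18 h at 37 C. Luciferase activity was read by One-Glo luminescence after 30 min at room temperature.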

[19] = qHTS assay to identify small molecule antagonists of the estrogen related receptor signaling pathway with the pleiotropic PPARgamma coactivator (PGC) cell viability counter screen (AID 1224822; also: series mostly up to about 46 µM)
Procedure, shortened: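 PGC/ERR cells rested 6 h, then compound-treated 17.5 h at 37 C. CellTiter-Fluor added for 30 min at 37 C, viability measured by fluorescence intensity.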

[20] = qHTS assay to identify small molecule agonists of the estrogen related receptor signaling pathway with the pleiotropic PPARgamma coactivator (PGC) (AID 1224823)
Procedure, shortened: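 PGC/ERR reporter cells were seeded, rested 6 h at 37 C/5% CO2, then exposed to compounds in DMSO by pin transfer for 18 h at 37 C. Luciferase activity was read as luminescence after One-Glo reagent and 30 min at room temperature.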

Compound | Potency [1] | Potency [2] | Potency [3] | Potency [4] | Potency [5] | Potency [6] | Potency [7] | Potency [8] | Potency [9] | Potency [10] | Potency [11] | Potency [12] | Potency [13] | Potency [14] | outcome [15] | outcome [16] | outcome [17] | outcome [18] | Potency [19] | outcome [20]
O=C(O)CCl | inactive | inactive | inactive | inactive | inactive | inactive | inactive | inactive | inactive | inactive | inactive | inactive |  |  |  |  |  |  |  | 
CCn1cc[n+](C)c1C | inactive | inactive | inactive | inactive | inactive | inactive | inactive | inactive | inactive |  |  |  |  |  |  |  |  |  |  | 
OCCOc1ccccc1 | inactive | inactive | inactive | inactive | inactive | inactive | inactive | inactive | inactive | inactive | inactive | inactive | inactive | inactive |  |  |  |  |  | 
O=C(O)c1ccccc1O | inactive | inactive |  | inactive | inactive |  | inactive | inactive | inactive |  |  |  | inactive | inactive |  |  |  |  |  | 
CCCCCCCCCCCC(=O)O | inactive | inactive | inactive | inactive | inactive | 40 µM (active) and 57.6 µM (active) and 71 µM (active) | inactive | inactive | inactive |  |  | inactive |  |  |  |  |  |  |  | 
CCCC[n+]1ccc(C)cc1 | inactive and 34.5 µM (active) | inactive |  | inactive | inactive and 68.2 µM (active) | 20.3 µM (active) and inactive | inactive | inactive | inactive |  |  |  |  |  |  |  |  |  |  | 
C[C@]12CCC(=O)C=C1CC[C@@H]1[C@@H]2CC[C@]2(C)C(=O)CC[C@@H]12 | inactive | inactive | 47.7 µM (active) and inactive | inactive | inactive | inactive | inactive | inactive | inactive | 67.4 µM (active) and inactive | inactive | inactive | inactive | inactive |  |  |  |  |  | 
O=P1(N(CCCl)CCCl)NCCCO1 (stereo not given) | inactive | inactive |  |  | inactive | inactive | inactive | inactive | inactive | inactive | inactive | inactive | inactive | inactive | inactive | inactive | inactive | inactive | inactive | inactive
O=[N+]([O-])c1ccccc1O | inactive | inactive | inactive | inactive | inactive | inactive | inactive | inactive | inactive | inactive | inactive |  | inactive | inactive |  |  |  |  |  | 
CCCCCCCCn1cc[n+](C)c1 | inactive | inactive | inactive | inactive |  | inactive |  |  | inactive |  |  | inactive |  |  |  |  |  |  |  | 
O=[N+]([O-])O | inactive | inactive |  | inactive | inactive |  | inactive | inactive | inactive |  |  | inactive |  |  |  |  |  |  |  | 
CCCC[n+]1ccccc1C | inactive | inactive |  |  | inactive | inactive | inactive | inactive | inactive |  |  |  |  |  |  |  |  |  |  | 
Cc1cc(Cl)ccc1N | inactive | inactive | inactive | inactive | inactive | inactive | inactive | inactive | inactive |  |  | inactive | inactive | inactive |  |  |  |  |  | 
CCCC[n+]1ccccc1 | inactive | inactive |  | inactive | inactive | inactive | inactive | inactive | inactive |  |  | inactive |  |  |  |  |  |  |  | 
